Source: PubChem (several laboratories)
697 NFkB inh: lowers PMA/ionomycin-induced NF-kB signal in 697 B cells. 697 B-cell NF-kB luciferase reporter, 16 h. inhibition, % at 4 µM. AID 435022. actives 0.33% (n = 330,000); in the data active = inhibition above about 35%
ANO1 activ: activators or potentiators of mouse TMEM16A chloride channel; Q8BHY3; HEK293 TMEM16A/YFP-H148Q/I152L, iodide quench fluorescence; active compounds read low; actives 0.3% (n = 340,000); B-score at 10 µM;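 active = fluorescence-ratio B-score plate-corrected deviation score at least 3 library SD below zero, with starting fluorescence score within 5 deviations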;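 note: channel opened by trigger with iodide after compound preincubation; score built on the fluorescence ratio of max minus min over baseline; more negative score means more quench and so TMEM16A activation or potentiation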
TMEM16A inh: inhibitors of mouse TMEM16A calcium-activated chloride channel | HEK293 TMEM16A/YFP iodide influx fluorescence, ionomycin | normalized B-score (activity score, 25-100; higher = stronger inhibition) at 10 µM | actives 1.2% (n = 310,000) | AID 588511;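 active = ratio plate-corrected score three or more library SD toward inhibition, starting fluorescence score within five deviations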;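 note: score derived from kinetic fluorescence span divided by baseline fluorescence per well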
aSyn 5UTR inh: 5' untranslated region of α-synuclein, MLPCN primary screen. alpha-synuclein 5'UTR reporter, inhibitor activity. inhibition, % (tested at 7.5 µM). actives 0.82% (n = 300,000). AID 1813; in the data active = inhibition above about 60%;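 note: H4 neuroglioblastoma cells stably carrying SNCA 5'UTR luciferase fusion; 0% = DMSO wells and 100% = positive control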
Jurkat NFkB inh: inhibitors of the PMA/ionomycin-induced NF-kB reporter in Jurkat cells | AID 435003 | actives 0.53% (n = 330,000) | inhibition, % at 4 µM | PMA/ionomycin-induced NF-kB luciferase reporter, luminescence; in the data active = inhibition above about 50%
KLF5 inh: kruppel-like factor 5 inhibition. inhibition, % at 5 µM. DLD-1 KLF5 promoter-luciferase reporter, luminescence. actives 0.23% (n = 290,000);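 active = inhibition above a per-plate limit of that plate's mean compound inhibition plus 3 SD, cut at about 60% in these data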;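 note: 0% = DMSO wells and 100% = LY294002 at 200 µM; higher means less KLF5 promoter-driven luciferase light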
Jurkat NFkB conf: lowers PMA/ionomycin-induced NF-kB signal in Jurkat cells; shares compounds with Jurkat NFkB inh; actives 27% (n = 2,700); Jurkat NF-kB luciferase, 16 h; inhibition, % at 4 µM;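 active = inhibition reaching about 45% at 4 µM in either replicate, limit read from the data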;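 note: plate controls were PMA/ionomycin stimulated DMSO wells for no effect and unstimulated DMSO wells for full effect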
697 NFkB conf: inhibitors of the PMA/ionomycin-induced NF-kB reporter in 697 B cells, retest. shares compounds with 697 NFkB inh. 697 B-cell NF-kB luciferase, 16 h. inhibition, % at 4 µM. actives 35% (n = 2,000); in the data active = inhibition mostly above about 28%, no sharp cut-off; inactive = mostly below about 22%
TMEM16A reconf: reconfirmed blocker of mouse TMEM16A calcium-activated chloride channel; HEK293 TMEM16A/YFP-H148Q, iodide quench fluorescence; ionomycin added to raise cell calcium; actives 39% (n = 2,300); AID 652189; inhibition, % at 10 µM; shares compounds with TMEM16A inh;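 active = mean duplicate percent inhibition, scaled so buffer wells are 0 and the reference blocker 100, over three buffer SD above buffer mean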
HEK293 Ca mobil: counter-screen for TMEM16A inhibitors: effect on calcium mobilization; TMEM16A/YFP HEK293, Fluo4 calcium mobilization; calcium response (% of ionomycin), % at 10 µM; AID 652231; shares compounds with TMEM16A inh; actives 2% (n = 2,300);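 active = duplicate-averaged calcium signal over 20% of the ionomycin maximum, relative to buffer baseline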;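 note: each well's signal is peak minus trough fluorescence divided by its pre-addition baseline; 0% = buffer wells and 100% = ionomycin wells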
Parental YFP cnt: parental YFP-HEK293 iodide quench counter-screen activity | shares compounds with TMEM16A inh | ionomycin | YFP ratio F(max-min)/F0 at 10 µM | 2,300 tested, under 10 active | AID 652233;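 active = yellow fluorescent protein signal ratio exceeding the buffer control mean by over 5 SD of those controls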;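 note: ratio is mean of duplicate wells from kinetic YFP trace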
ClC-1 rat inh: rat ClC-1 inhibition, TMEM16A specificity screen; AID 652236; CHO ClC-1-YFP, iodide influx fluorescence quench; iodide control reads 0, buffer control 100; shares compounds with TMEM16A inh; 2,300 tested, under 10 active; ratio percent, % at 10 µM;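 active = duplicate-mean ratio percent above the mean of iodide-only control wells, which defines zero, plus 5 of their SD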;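 note: higher percent means stronger block of ClC-1 iodide influx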
Target sequence (P35524 whole entry, looked up): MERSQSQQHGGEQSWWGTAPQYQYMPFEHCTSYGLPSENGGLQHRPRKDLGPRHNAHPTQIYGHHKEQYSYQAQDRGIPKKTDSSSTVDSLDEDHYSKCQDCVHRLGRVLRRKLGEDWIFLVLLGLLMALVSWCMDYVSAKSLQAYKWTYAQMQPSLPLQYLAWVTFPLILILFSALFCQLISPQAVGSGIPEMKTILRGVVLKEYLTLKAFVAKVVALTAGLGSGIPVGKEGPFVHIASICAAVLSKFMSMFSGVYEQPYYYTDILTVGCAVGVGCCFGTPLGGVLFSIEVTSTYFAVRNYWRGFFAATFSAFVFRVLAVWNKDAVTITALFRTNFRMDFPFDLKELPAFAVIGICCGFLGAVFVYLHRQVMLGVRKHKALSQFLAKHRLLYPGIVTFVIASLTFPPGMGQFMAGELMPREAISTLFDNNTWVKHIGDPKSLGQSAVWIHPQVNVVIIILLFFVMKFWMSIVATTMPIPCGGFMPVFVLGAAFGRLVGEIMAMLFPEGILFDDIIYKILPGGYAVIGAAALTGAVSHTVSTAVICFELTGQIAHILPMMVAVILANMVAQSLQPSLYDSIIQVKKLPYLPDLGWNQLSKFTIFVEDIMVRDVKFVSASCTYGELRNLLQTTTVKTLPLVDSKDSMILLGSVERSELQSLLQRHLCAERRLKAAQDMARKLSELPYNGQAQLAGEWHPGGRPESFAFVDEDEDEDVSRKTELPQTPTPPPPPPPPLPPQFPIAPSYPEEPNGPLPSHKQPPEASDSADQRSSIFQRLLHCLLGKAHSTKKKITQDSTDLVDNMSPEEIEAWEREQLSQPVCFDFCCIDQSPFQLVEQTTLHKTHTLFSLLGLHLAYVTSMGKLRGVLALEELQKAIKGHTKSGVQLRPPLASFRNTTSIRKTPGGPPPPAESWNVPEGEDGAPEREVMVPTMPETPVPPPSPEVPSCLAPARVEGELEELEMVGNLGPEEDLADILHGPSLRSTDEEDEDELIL
* marks the source's active call; other numbers are inactive results; i = inactive; · = not tested or not shown. Compounds with a hit are over-represented: about 2.5% of the library has one in this group of screens.

SMILES	697 NFkB inh	ANO1 activ	TMEM16A inh	aSyn 5UTR inh	Jurkat NFkB inh	KLF5 inh	TMEM16A reconf	HEK293 Ca mobil	Parental YFP cnt	ClC-1 rat inh	others
Clc1ccc(CCNCc2ccncc2)c(Cl)c1	1	i	25*	-15	5	-31	i	i	-1.2	-6
CNC(=O)c1cccn(Cc2ccc(C(F)(F)F)cc2)c1=O	50*	i	i	36	6	-27	·	·	·	·	697 NFkB conf=61*
Cc1cccc(N2C(=O)NC(=O)/C(=C/c3cc4c(cc3[N+](=O)[O-])OCO4)C2=O)c1	9	i	i	-3	5	-24	i	120%*	-0.84	-14
C[n+]1c(-c2ccccc2)cc(-c2ccc(Cl)cc2)cc1-c1ccccc1	-24	i	i	0	7	-2	·	·	·	·
CCC1=CCN(CCc2c(C)[nH]c3ccccc23)CC1	7	i	i	-9	0	·	·	·	·	·
CCCCn1c(=O)c(C(=O)Nc2ccccn2)c(O)c2ccccc21	-23	i	i	18	4	-26	·	·	·	·
CC(=O)N1N=C2C3CCN(CC3)C2C1c1ccccc1 (centres undefined)	-4	i	i	26	-7	-21	·	·	·	·
NCc1cc(=O)[nH]o1	5	i	i	·	2	·	·	·	·	·
CC1=CC(=C2C(=O)NC(=S)NC2=O)C=C(C(F)(F)F)N1Cc1ccccc1	4	i	i	113*	70*	25	·	·	·	·	Jurkat NFkB conf=8
COc1ccc(NC2(C#N)CCCCC2)cc1	6	i	i	-9	-7	-15	·	·	·	·
Cc1cc2c(C(F)(F)F)cc(=O)oc2c2c1NCCC2	-5	i	i	35	0	-2	18%*	30%*	-0.94	-4
c1ccc(CCN2CCC(N3CCN(c4ccccc4)CC3)CC2)cc1	-37	i	25*	-6	-4	-50	i	i	-1.4	2
CC1=CC(=C2C(=O)NC(=O)NC2=O)C=C(C(F)(F)F)N1Cc1ccccc1	-8	i	i	20	14	3	·	·	·	·
c1ccc(-c2[nH]c(-c3ccccc3)[n+](CC3CO3)c2-c2ccccc2)cc1 (centres undefined)	-3	i	i	-10	4	21	·	·	·	·
O=C(COc1ccccc1)c1cn(Cc2ccccc2)c2ccccc12	8	i	i	-13	-4	-28	i	i	-0.76	12
CCCCn1c(=O)c(C(=O)Nc2ccc(C)cn2)c(O)c2ccccc21	5	i	i	-11	0	-27	·	·	·	·
CCN(CC)c1ccc(N=Cc2c(O)n(-c3ccc(Cl)cc3)c(=O)[nH]c2=O)cc1	-31	i	i	21	-8	4	i	i	-0.85	10
CN1CCc2nc(N)c(C#N)c(-c3ccccc3)c2C1	-1	i	i	0	-6	-43	i	i	-0.95	-2
O=c1[nH]c(=O)n(CCC2=CCCCC2)c(O)c1C=NC1CCN(Cc2ccccc2)CC1	-15	i	25*	·	44	-7	i	i	-0.96	-7
C/C=C(\C)C(=O)OC1C(C)=C2C(C1OC(=O)CCCCC)C(C)(OC(C)=O)CC(OC(=O)CCC)C1(O)C2OC(=O)C1(C)O (centres undefined)	-262	·	100*	108*	12	·	·	·	·	·	697 NFkB conf=-296
Clc1cccc(C2NCCc3[nH]cnc32)c1 (centres undefined)	18	i	i	-12	-8	-9	·	·	·	·
O=[N+]([O-])c1ccc(N2CCCC(C(F)(F)F)C2)c2ccncc12 (centres undefined)	-9	i	100*	43	17	5	20%*	i	-0.88	-24
Cc1cc(C=C2C(=O)N(C)C(=S)N(C)C2=O)c(C)n1-c1cccnc1	11	i	i	0	-1	-30	·	·	·	·
CCC(=O)N1N=C2C3CCN(CC3)C2C1c1ccccc1 (centres undefined)	14	i	i	-5	11	17	·	·	·	·
COc1ccccc1-n1c(/C=C/c2ccc(O)cc2)nc2ccccc2c1=O	-168	i	i	-12	-191	6	·	·	·	·	Jurkat NFkB conf=-81
SMILES	697 NFkB inh	ANO1 activ	TMEM16A inh	aSyn 5UTR inh	Jurkat NFkB inh	KLF5 inh	TMEM16A reconf	HEK293 Ca mobil	Parental YFP cnt	ClC-1 rat inh	others
CCCCCn1c(=O)c(C(=O)Nc2ccccc2)c(O)c2ccccc21	-25	i	i	16	-5	-28	·	·	·	·
Cc1cccc(-n2c(/C=C/c3ccc([N+](=O)[O-])o3)nc3ccccc3c2=O)c1	-29	i	i	-212	25	-20	·	·	·	·
COc1ccc(C2=NCc3nnc(C)n3-c3ccc(Cl)cc32)cc1Cl	45*	i	i	6	-31	-12	·	·	·	·	697 NFkB conf=35*
Cn1cnc([N+](=O)[O-])c1Sc1ccc([N+](=O)[O-])cc1	36*	i	i	-66	20	8	·	·	·	·	697 NFkB conf=43*
CCC(=Nc1ccc(OC)cc1OC)c1c(O)[nH]c(=O)[nH]c1=O	-17	i	i	28	0	-12	·	·	·	·
CCOP(=O)(OCC)C(O)c1ccc(OC)c(OC)c1 (centres undefined)	9	i	i	2	-1	18	·	·	·	·
C=CCOC(=O)COc1cc(C)cc2oc(=O)c3c(c12)CCC3	40*	i	i	11	13	-12	·	·	·	·	697 NFkB conf=32*
CCCCN(Cc1ccccc1)C1CCN(CCc2ccccc2)CC1	-19	i	i	3	-12	-9	·	·	·	·
O=C(Nc1ccc(C(F)(F)F)cc1)c1cccn(Cc2ccc3c(c2)OC(F)(F)O3)c1=O	0	i	25*	-18	54*	-17	i	i	-0.99	-12	Jurkat NFkB conf=46
COc1ccc(CNCCc2ccc(Cl)cc2Cl)cc1	11	i	i	9	13	-18	·	·	·	·
CCOC(=O)C1(CCc2ccccc2)CCN(Cc2ccc3c(c2)OCCO3)CC1	-22	i	25*	-46	-1	-14	i	i	-1.1	-8
